# Measurements from PubChem BioAssay (NCATS).
# Results filed as inconclusive are left out. Where a call stands in place of a potency, no number is given. Calls of active or inactive are those of the source. Unless noted, the call rests on the fitted dose curve; in most records, active means well fitted inhibition curve with a large enough effect; inconclusive means small, poorly fitted or top-dose-only effect; inactive means no such curve, though single readings can be large or run the other way.
# Tests used:
# [1] = qHTS assay for measurement of the activity of small molecule inhibitors on Zika virus induced Caspase-3 activity in human iPSC derived neural progenitor cells (hNPCs) (AID 1224857); settings: hNPCs ZIKV-induced caspase-3/7, Caspase-Glo luminescence, 6 h; series mostly up to 45.7 µM; further: nearly all actives have a fitted effect of over 65% in size
# Method in brief: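 Cells were plated at 350 per well and grown 16 to 20 hours. Compound pretreatment lasted one hour, after which ZIKV (2 FFU/cell) was added for 6 hours. Percent inhibition was normalized between uninfected and infected controls.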
# [2] = qHTS assay for measurement of the activity of small molecule inhibitors on Zika virus induced Caspase-3 activity in human astrocytoma cells (AID 1224859); settings: SNB-19 ZIKV-induced caspase-3/7, luminescence, 6 h; series mostly up to 45.7 µM
# Method in brief: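 Percent inhibition of virus-induced caspase-3/7 signal is calculated against uninfected and ZIKV-infected control cells. Cells are SNB-19, infected at 2 FFU/cell for 6 h after 1 h compound exposure.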
# [3] = High-throughput drug toxicity screening in the BPDCN cell line Cal-1 (AID 1224825; call rule not given here); settings: Cal-1 BPDCN cell viability, qHTS; at 45.8 µM (top of the series)
# Method in brief: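 Percent activity derived from CellTiter-Glo luminescence, scaling DMSO to 100% and 9.2 uM final bortezomib to 0%. BPDCN Cal-1 cells (500/well, RPMI plus 10% FBS) incubated with compounds 48 hours at 37C before reading.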
# [4] = qHTS Screen of the MIPE 4.0 Collection Against Ewings Sarcoma (RDES) (AID 1259252); settings: RD-ES Ewing sarcoma viability, CellTiter-Glo, 48 h; series mostly up to 45.8 µM; further: potency means the concentration at half of the fitted maximal effect; nearly all actives have a fitted effect of over 35% in size
# Method in brief: (§1)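 Cells plated in serum-containing RPMI (5% FBS) and treated with compound dilutions for 48 h. Readout luminescent viability; normalization relied on vehicle (no inhibition) and media-only columns (full inhibition).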
# [5] = qHTS Screen of the MIPE 4.0 Collection Against Ewings Sarcoma (EW8) (AID 1259255); settings: EW8 Ewing sarcoma viability, CellTiter-Glo, 48 h; series mostly up to 45.8 µM; further: potency means the concentration at half of the fitted maximal effect; nearly all actives have a fitted effect of over 35% in size
# Method in brief: as §1
# [6] = qHTS Screen of the MIPE 4.0 Collection Against Ewings Sarcoma (TC32) (AID 1259256); settings: TC32 Ewing sarcoma viability, CellTiter-Glo, 48 h; series mostly up to 45.8 µM; further: potency means the concentration at half of the fitted maximal effect; nearly all actives have a fitted effect of over 45% in size
# Method in brief: as §1
# [7] = qHTS Screen of the MIPE 4.0 Collection Against Ewings Sarcoma (TC71) (AID 1259253); settings: TC71 Ewing sarcoma viability, CellTiter-Glo, 48 h; series mostly up to 45.8 µM; further: potency means the concentration at half of the fitted maximal effect; nearly all actives have a fitted effect of over 40% in size
# Method in brief: as §1
compound,measurement,setting,value
C[N+]1(C)C2CC(OC(=O)[C@H](CO)c3ccccc3)CC1C1OC12 (some centres not stated),Potency,[1],inactive
O=C(O)CC[N+](=O)[O-],Potency,[1],inactive
same,Potency,[2],inactive
CC(O)CN1CCN(CC(=O)[O-])CCN(CC(=O)[O-])CCN(CC(=O)[O-])CC1.[Gd+3] (configuration not stated),Potency,[1],inactive
S=C(NC1CCCCC1)N1CCC(c2cnc[nH]2)CC1,Potency,[1],inactive
same,Potency,[2],inactive
CO[C@H]1CCC(O[C@H]2C[C@H]([C@]3(C)CC[C@]4(C[C@H](O)[C@@H](C)[C@@H]([C@@H](C)C=C(C)C(=O)[C@H](C)C[C@H](C)C(=O)O)O4)O3)O[C@]3(O[C@@H]([C@H]4O[C@@](O)(CO)[C@H](C)C[C@H]4C)C[C@H]3C)[C@H]2C)O[C@H]1C (some centres not stated),viability (% of control),[3],72.5%
same,Potency,[2],inactive
same,Potency,[4],0.418 µM (active)
same,Potency,[5],372 nM (active)
same,Potency,[6],0.418 µM (active)
C[C@]12CCC3C(CC[C@H]4C[C@H](O)CC[C@]34C)C1CC[C@@H]2C(=O)CO (some centres not stated),Potency,[1],inactive
same,Potency,[2],inactive
N#C[C@H](O[C@@H]1O[C@H](CO[C@@H]2O[C@H](CO)[C@H](O)[C@H](O)[C@H]2O)[C@H](O)[C@H](O)[C@H]1O)c1ccccc1,viability (% of control),[3],52.5%
same,Potency,[2],inactive
same,Potency,[4],23.5 µM (active)
same,Potency,[7],20.9 µM (active)
same,Potency,[6],26.4 µM (active)
NC(CCP(=O)(O)O)C(=O)O (configuration not stated),Potency,[1],inactive
same,Potency,[2],inactive
CCc1c(C(=O)C(N)=O)c2c(OCC(=O)O)cccc2n1Cc1ccccc1,viability (% of control),[3],115%
same,Potency,[2],inactive
same,Potency,[7],20.9 µM (active)
O=C(N[C@H]1CN2CCC1CC2)c1ccc(Cl)cc1,viability (% of control),[3],106%
same,Potency,[2],inactive
same,Potency,[4],8.33 µM (active)
same,Potency,[7],18.7 µM (active)
same,Potency,[6],14.8 µM (active)
C[C@@H](N)Cc1cnc[nH]1,Potency,[1],inactive
same,Potency,[2],inactive
Clc1cnc(Oc2ccc(Oc3ncc(Cl)cc3Cl)cc2)c(Cl)c1,Potency,[1],inactive
same,Potency,[2],inactive
CC1=C(C(=O)O)N2C(=O)[C@@H](N)[C@H]2SC1,Potency,[1],inactive
same,Potency,[2],inactive
CS(=N)(=O)CC[C@H](N)C(=O)O (some centres not stated),Potency,[1],inactive
same,Potency,[2],inactive
O=C(O)Cc1cnc[nH]1,Potency,[1],inactive
same,Potency,[2],inactive
O=C(O)COc1nc(Cl)c(Cl)cc1Cl,Potency,[1],inactive
same,Potency,[2],inactive
Fc1cc(Br)ccc1CBr,Potency,[1],inactive
same,Potency,[2],inactive
CCCCC(CC)COC(=O)c1ccccc1C(=O)OCC(CC)CCCC (configuration not stated),Potency,[1],inactive
COc1cc(C(O)CN)ccc1O (configuration not stated),Potency,[1],inactive
same,Potency,[2],inactive
CC1(C)CC/C(=C/c2ccc(Cl)cc2)C1(O)Cn1cncn1 (configuration not stated),Potency,[1],inactive
same,Potency,[2],inactive
